Measurements: PubChem BioAssay
Active and inactive are the calls of the source.

What was measured:
[1] = system: Plasmodium falciparum Sir2 (PF13_0152, Sir2A); assay: Plasmodium falciparum Sir2A binding compounds – biochemical, small-molecule microarray, 635 nm fluorescence, primary screen (AID 1098); details: fluorescence 635 nm, higher = more signal;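 note: score merges spot fluorescence intensity with its signal-to-noise ratio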
[2] = probe aDKK1 binding to arrayed compounds – biochemical, biotinylated probe, 635/667 nm fluorescence, primary screen (AID 1099); details: small-molecule microarray, higher = more signal;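 note: score merges 667nm spot fluorescence with signal to noise across triplicate slides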
[3] = probe aCHRDL2 binding to arrayed compounds – biochemical, biotinylated probe, 635/667 nm fluorescence, primary screen (AID 1100); details: small-molecule microarray, higher = more signal
[4] = change in splice reporter luminescence, either direction, cell-based, HEK293, spliceosome inhibition project, primary screen (AID 1101); details: HEK293 splicing luciferase reporter, 24 h, higher = more signal, called active from +8 up or from −8 down;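 note: HEK293 cells carrying a splicing-competent luciferase reporter gene; test concentration not given here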
[5] = target: Fibroblast growth factor 10 (Homo sapiens) (UniProt O15520); assay: compounds binding fibroblast growth factor 10 – biochemical, small-molecule microarray, 635 nm fluorescence, primary screen (AID 1102); details: FGF10 binding, fluorescence 635 nm, higher = more signal
[6] = system: glycogen synthase kinase-3 (GSK3A per assay name; protocol says GSK3B); assay: compounds binding glycogen synthase kinase-3 – biochemical, small-molecule microarray, 635 nm fluorescence, GSK3A, primary screen (AID 1103); details: fluorescence 635 nm, higher = more signal; note: the record names both GSK3A and GSK3B
[7] = target: Epidermal growth factor receptor (Homo sapiens) (UniProt P00533); assay: compounds binding epidermal growth factor receptor – biochemical, small-molecule microarray, 635 nm fluorescence, primary screen (AID 1104); details: EGFR binding, higher = more signal;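 note: score merges 667 nm emission intensity with spot signal to noise over triplicate slides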
[8] = target: Follistatin-related protein 3 (Homo sapiens) (UniProt O95633); assay: compounds binding follistatin-related protein 3 – biochemical, small-molecule microarray, 635 nm fluorescence, primary screen (AID 1105); details: FSTL3 binding, higher = more signal;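 note: score merges emission near 667 nm and signal to noise per printed spot across three slides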
[9] = target: Dickkopf-related protein 1 (Homo sapiens) (UniProt O94907); assay: small molecules binding DKK1 protein – biochemical, small-molecule microarray, 635 nm fluorescence scan, primary screen (AID 1106); details: higher = more signal;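 note: score merges emission near 667 nm with signal to noise over three replicate slides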
[10] = system: Inhibin beta A chain (activin A); assay: small molecules binding activin A – biochemical, small-molecule microarray, 635 nm fluorescence scan, primary screen (AID 1107); details: INHBA, higher = more signal;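 note: mouse activin A protein probed at 4.33 µg/mL on printed slides; score merges bound-protein fluorescence near 667 nm with spot signal-to-noise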
[11] = system: Human papillomavirus type 1a protein E7 (residues 44-93); assay: small molecules binding HPV E7 44-93 – biochemical, small-molecule microarray, residues 44-93, 635 nm fluorescence, primary screen (AID 1108); details: fluorescence 635 nm, higher = more signal;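 note: E7 fragment applied at 1 µg/mL in TBST for 1 h at 4 C; score combines spot fluorescence with its signal to noise ratio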
[12] = hepatitis C replication reporter changes, two-sided – Huh7 cells, luciferase reporter, HCV replication inhibitor project, primary screen (AID 1109); details: Huh7 HCV replicon luciferase reporter, 48 h; higher = more signal;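 note: huh7 hepatoma cells harbouring a luciferase neomycin HCV replicon reporter; luciferase luminescence as measure of HCV replicon replication; test concentration not given here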
[13] = target: Left-right determination factor 2 (Homo sapiens) (UniProt O00292); assay: small molecules binding LEFTY2 protein – biochemical, small-molecule microarray, 635 nm fluorescence scan, primary screen (AID 1110); details: higher = more signal
[14] = target: Calmodulin-1 (Homo sapiens) (UniProt P0DP23); assay: small molecules binding calmodulin-1 with EGTA – biochemical, small-molecule microarray, Cy5-labelled CALM1, profiling panel (AID 1111); details: Cy5-CALM1 binding fluorescence, higher = more signal;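 note: labelled calmodulin applied in Tris saline Tween buffer holding calcium plus EGTA and DTT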
[15] = target: Calmodulin-1 (Homo sapiens) (UniProt P0DP23); assay: small molecules binding Ca-loaded calmodulin-1 – biochemical, small-molecule microarray, Cy5-labelled CALM1, plus calcium, artefact control for SMM control-protein annotation, profiling panel (AID 1112); details: Cy5-CALM1 binding fluorescence, higher = more signal;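 note: score merges spot fluorescence with signal to noise from triplicate slides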
[16] = probe aWnt5a binding to arrayed compounds – biochemical, biotinylated probe, 635/667 nm fluorescence, primary screen (AID 1113); details: small-molecule microarray, higher = more signal;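 note: score merges 667 nm fluorescence intensity with signal-to-noise per printed feature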
[17] = probe aShh binding to arrayed compounds – biochemical, biotinylated probe, 635/667 nm fluorescence, primary screen (AID 1114); details: small-molecule microarray, higher = more signal;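 note: probe is biotin-labelled aShh protein from a stem cell growth factor screen; measures binding of labelled protein to compounds printed on the slide; score merges feature fluorescence at 667 nm with signal-to-noise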
[18] = probe aNog binding to arrayed compounds – biochemical, biotinylated probe, 635/667 nm fluorescence, primary screen (AID 1115); details: small-molecule microarray, higher = more signal;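 note: probe is biotinylated aNog protein used at 0.15 µg/mL for 1 h at 4 C; z-score combines 667 nm fluorescence of each spot with its signal to noise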
[19] = target: Torsin-1A-interacting protein 1 (Homo sapiens) (UniProt Q5JTV8); assay: compound microarray binding of lysate hLAP1 – cell lysate, small-molecule microarray, COS7 lysate, 635/667 nm fluorescence, primary screen (AID 1116); details: 635 nm fluorescence, higher = more signal
[20] = target: Alpha-bungarotoxin (Bungarus multicinctus) (UniProt P60615); assay: compounds binding labelled alpha-BTX control protein – biochemical, small-molecule microarray, Alexa647 label, 635/667 nm fluorescence, artefact control for SMM control protein annotation, profiling panel (AID 1117); details: alpha-BTX-A647 binding fluorescence, higher = more signal
Chain of Alpha-bungarotoxin (Bungarus multicinctus) (P60615 whole entry, looked up): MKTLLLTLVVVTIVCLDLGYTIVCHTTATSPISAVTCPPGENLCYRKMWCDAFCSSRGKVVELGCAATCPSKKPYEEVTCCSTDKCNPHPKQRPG

Chain of Left-right determination factor 2 (Homo sapiens) (O00292 whole entry, looked up): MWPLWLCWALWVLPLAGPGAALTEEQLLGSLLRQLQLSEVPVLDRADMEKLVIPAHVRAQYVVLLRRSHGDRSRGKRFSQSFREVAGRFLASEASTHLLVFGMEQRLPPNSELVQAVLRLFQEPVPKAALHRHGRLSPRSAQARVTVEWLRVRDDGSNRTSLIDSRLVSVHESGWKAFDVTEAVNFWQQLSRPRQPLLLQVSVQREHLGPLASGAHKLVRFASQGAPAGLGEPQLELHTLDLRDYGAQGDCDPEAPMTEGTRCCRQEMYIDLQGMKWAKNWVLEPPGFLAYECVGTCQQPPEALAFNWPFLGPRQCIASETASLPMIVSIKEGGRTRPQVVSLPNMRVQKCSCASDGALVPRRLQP
Chain of Dickkopf-related protein 1 (Homo sapiens) (O94907 whole entry, looked up): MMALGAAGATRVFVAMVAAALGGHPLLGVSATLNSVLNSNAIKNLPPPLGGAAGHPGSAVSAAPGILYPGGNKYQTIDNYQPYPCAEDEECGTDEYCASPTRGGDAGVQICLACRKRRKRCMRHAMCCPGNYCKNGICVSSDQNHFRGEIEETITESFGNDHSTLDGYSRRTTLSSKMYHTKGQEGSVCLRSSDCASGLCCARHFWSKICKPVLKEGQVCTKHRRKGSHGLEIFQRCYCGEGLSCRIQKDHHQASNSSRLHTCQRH
Chain of Follistatin-related protein 3 (Homo sapiens) (O95633 whole entry, looked up): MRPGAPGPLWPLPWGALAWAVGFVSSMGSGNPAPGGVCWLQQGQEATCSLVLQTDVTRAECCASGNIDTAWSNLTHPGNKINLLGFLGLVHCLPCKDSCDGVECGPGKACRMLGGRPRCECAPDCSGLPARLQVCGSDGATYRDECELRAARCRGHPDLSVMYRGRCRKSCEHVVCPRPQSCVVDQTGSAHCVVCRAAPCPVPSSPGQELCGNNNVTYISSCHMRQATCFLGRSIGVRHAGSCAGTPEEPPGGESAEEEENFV
Chain of Torsin-1A-interacting protein 1 (Homo sapiens) (Q5JTV8 whole entry, looked up): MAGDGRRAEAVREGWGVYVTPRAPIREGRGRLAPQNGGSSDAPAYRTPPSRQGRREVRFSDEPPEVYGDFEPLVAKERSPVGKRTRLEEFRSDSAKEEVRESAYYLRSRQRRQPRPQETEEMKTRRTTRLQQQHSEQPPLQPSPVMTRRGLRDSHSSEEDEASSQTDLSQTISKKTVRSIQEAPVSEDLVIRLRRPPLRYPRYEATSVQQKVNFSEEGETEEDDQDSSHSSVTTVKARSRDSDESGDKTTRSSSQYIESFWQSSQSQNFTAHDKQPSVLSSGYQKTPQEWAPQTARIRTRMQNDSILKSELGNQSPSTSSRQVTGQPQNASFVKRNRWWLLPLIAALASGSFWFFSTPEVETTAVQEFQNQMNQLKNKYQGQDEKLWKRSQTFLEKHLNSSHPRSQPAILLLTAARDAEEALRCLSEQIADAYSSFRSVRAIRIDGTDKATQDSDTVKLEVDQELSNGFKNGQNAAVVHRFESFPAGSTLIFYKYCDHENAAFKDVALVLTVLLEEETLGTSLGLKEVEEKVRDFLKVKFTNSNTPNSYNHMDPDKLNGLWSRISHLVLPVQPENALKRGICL
Chain of Epidermal growth factor receptor (Homo sapiens) (P00533 whole entry, looked up): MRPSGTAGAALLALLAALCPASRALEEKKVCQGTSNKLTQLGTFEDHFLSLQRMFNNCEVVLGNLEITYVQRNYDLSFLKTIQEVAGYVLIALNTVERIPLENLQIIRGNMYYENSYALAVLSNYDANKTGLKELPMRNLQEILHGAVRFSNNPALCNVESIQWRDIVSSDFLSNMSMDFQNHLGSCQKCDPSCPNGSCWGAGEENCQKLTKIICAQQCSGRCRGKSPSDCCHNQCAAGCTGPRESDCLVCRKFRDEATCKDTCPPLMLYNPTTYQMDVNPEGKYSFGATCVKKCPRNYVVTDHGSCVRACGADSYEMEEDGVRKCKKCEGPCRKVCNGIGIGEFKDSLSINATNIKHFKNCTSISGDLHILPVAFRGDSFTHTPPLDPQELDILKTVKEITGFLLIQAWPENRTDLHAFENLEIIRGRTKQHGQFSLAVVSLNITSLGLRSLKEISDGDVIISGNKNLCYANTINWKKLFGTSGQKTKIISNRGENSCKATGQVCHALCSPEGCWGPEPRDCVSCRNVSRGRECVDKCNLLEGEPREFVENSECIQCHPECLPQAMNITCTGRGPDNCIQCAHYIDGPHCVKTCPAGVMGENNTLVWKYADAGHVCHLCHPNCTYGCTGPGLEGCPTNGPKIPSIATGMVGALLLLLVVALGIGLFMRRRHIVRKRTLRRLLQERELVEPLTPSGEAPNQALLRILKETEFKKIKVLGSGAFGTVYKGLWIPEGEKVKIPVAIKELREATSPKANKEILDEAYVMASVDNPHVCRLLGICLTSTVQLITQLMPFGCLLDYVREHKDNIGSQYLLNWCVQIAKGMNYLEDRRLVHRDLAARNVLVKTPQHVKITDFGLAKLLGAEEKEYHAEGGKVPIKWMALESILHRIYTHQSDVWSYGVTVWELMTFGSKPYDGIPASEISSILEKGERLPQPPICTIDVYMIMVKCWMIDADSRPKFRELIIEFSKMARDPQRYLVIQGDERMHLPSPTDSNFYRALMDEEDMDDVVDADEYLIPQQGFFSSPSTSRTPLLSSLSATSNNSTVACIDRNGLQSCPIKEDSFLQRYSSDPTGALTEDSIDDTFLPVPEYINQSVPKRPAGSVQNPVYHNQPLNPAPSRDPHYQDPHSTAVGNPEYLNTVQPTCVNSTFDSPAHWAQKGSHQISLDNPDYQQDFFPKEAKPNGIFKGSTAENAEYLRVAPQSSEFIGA
Chain of Fibroblast growth factor 10 (Homo sapiens) (O15520 whole entry, looked up): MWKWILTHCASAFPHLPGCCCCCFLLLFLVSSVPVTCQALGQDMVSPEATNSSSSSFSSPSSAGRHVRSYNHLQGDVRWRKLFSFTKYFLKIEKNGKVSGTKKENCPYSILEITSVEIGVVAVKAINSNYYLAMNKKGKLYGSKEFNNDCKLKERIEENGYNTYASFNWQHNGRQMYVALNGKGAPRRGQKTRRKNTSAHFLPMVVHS

Cc1ccc(S[C@]2(C(=O)O)CC(=O)N(Cc3ccccc3)[C@@H]2c2ccc(CO)cc2I)cc1
composite z-score [1]: 1.17
composite z-score [2]: -0.0401
composite z-score [3]: 0.894
z-score [4]: -0.982 (inactive)
composite z-score [5]: -0.406
composite z-score [6]: -0.0099
composite z-score [7]: -0.814
composite z-score [8]: -0.417
composite z-score [9]: -0.776
composite z-score [10]: 0.84
composite z-score [11]: 0.34
z-score [12]: -1.45
composite z-score [13]: -0.891
composite z-score [14]: -0.0405
composite z-score [15]: -0.0584
composite z-score [16]: -0.118
composite z-score [17]: -0.206
composite z-score [18]: -0.409
composite z-score [19]: -0.192
composite z-score [20]: 0.823

COC(=O)c1c(CC[C@@H](CO)NC(=O)N[C@H](Cc2ccccc2)Cn2cc(-c3ccccc3N)nn2)oc(C(C)=O)c1C(=O)OC
composite z-score [1]: 0.326
composite z-score [2]: 0.759
composite z-score [3]: 0.886
z-score [4]: 0.433 (inactive)
composite z-score [5]: 0.865
composite z-score [6]: 0.355
composite z-score [7]: -0.165
composite z-score [8]: 0.204
composite z-score [9]: -0.299
composite z-score [10]: 0.95
composite z-score [11]: 0.734
z-score [12]: -1.35
composite z-score [13]: -0.104
composite z-score [14]: -0.0936
composite z-score [15]: -0.656
composite z-score [16]: -0.001
composite z-score [17]: 0.0326
composite z-score [18]: 1.12
composite z-score [19]: 1.54
composite z-score [20]: 0.57

O=C1C2C=CC(C(O)c3ccc([N+](=O)[O-])cc3)N(Nc3ccc([N+](=O)[O-])cc3)C2C(=O)N1c1ccccc1 (stereo not given)
composite z-score [1]: 0.867
composite z-score [2]: 0.969
composite z-score [3]: 0.539
z-score [4]: -0.291 (inactive)
composite z-score [5]: 0.818
composite z-score [6]: 1.29
composite z-score [7]: 0.301
composite z-score [8]: 0.255
composite z-score [9]: -0.12
composite z-score [10]: 0.69
composite z-score [11]: 1.47
z-score [12]: -0.74
composite z-score [13]: 0.179
composite z-score [14]: 2.01
composite z-score [15]: 0.757
composite z-score [16]: 0.152
composite z-score [17]: 0.0796
composite z-score [18]: 0.0473
composite z-score [19]: 1.3
composite z-score [20]: 2.8

CCOC(=O)[C@H](CC(C)C)NC(=O)CCC1CC(OC(=O)NCc2cccc3ccccc23)CC2(CCCC(COC(=O)NCCN3CCOCC3)O2)O1 (stereo not given in full)
composite z-score [1]: 0.608
composite z-score [2]: -0.265
composite z-score [3]: -0.668
z-score [4]: -0.746 (inactive)
composite z-score [5]: 0.763
composite z-score [6]: 1.28
composite z-score [7]: 0.416
composite z-score [8]: 0.707
composite z-score [9]: 0.652
composite z-score [10]: 0.209
composite z-score [11]: 1.26
z-score [12]: -0.814
composite z-score [13]: 0.444
composite z-score [14]: 0.144
composite z-score [15]: -0.854
composite z-score [16]: -0.176
composite z-score [17]: -0.0605
composite z-score [18]: -0.261
composite z-score [19]: 0.217
composite z-score [20]: 0.548

CC(CCN1CCc2nc(-c3ccccc3)c(-c3ccccc3)cc2C1)=NOC(C)CN1CCCCc2nc(C)c(C)cc21 (stereo not given)
composite z-score [1]: 0.646
composite z-score [2]: -0.0421
composite z-score [3]: 0.318
z-score [4]: -0.0114 (inactive)
composite z-score [5]: 0.593
composite z-score [6]: 0.746
composite z-score [7]: 0.964
composite z-score [8]: 0.609
composite z-score [9]: 0.77
composite z-score [10]: 1.15
composite z-score [11]: 1.27
z-score [12]: -2.03
composite z-score [13]: 0.573
composite z-score [14]: 0.578
composite z-score [15]: -0.0705
composite z-score [16]: -0.0819
composite z-score [17]: -0.202
composite z-score [18]: -0.077
composite z-score [19]: 0.787
composite z-score [20]: 0.799

CCOC(=O)NN=C1C[C@@H](O)[C@@H](O)[C@@H]2[C@@H]3C(=O)N(C4CCCCC4)C(=O)[C@@H]3CC[C@@H]12
composite z-score [1]: 0.104
composite z-score [2]: -0.192
composite z-score [3]: -0.499
z-score [4]: 1.06 (inactive)
composite z-score [5]: 0.534
composite z-score [6]: 0.132
composite z-score [7]: 0.34
composite z-score [8]: 0.297
composite z-score [9]: 0.476
composite z-score [10]: 0.212
composite z-score [11]: 0.0883
z-score [12]: -0.336
composite z-score [13]: 0.342
composite z-score [14]: -0.29
composite z-score [15]: -0.401
composite z-score [16]: -0.0462
composite z-score [17]: -0.341
composite z-score [18]: -0.158
composite z-score [19]: 0.109
composite z-score [20]: 0.601
